Source: the supplement of paper PMC10941209
Values without a mark were called inactive.

Each molecule was assayed on Toxoplasma gondii RH 2F1 tachyzoites (intracellular in HFF) (assay: parasite survival relative to DMSO control; higher = less antiparasitic activity, active = 20 or less). Conditions: 1 µM; 72 h.
Procedure, shortened: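 Toxoplasma gondii RH-2F1 tachyzoites expressing β-galactosidase (5 × 10^3 per well) were used to infect HFF cells at 5 × 10^3 cells/well in 96-well plates for 3 h in D2 medium. Cells then received compound at 1 μM for 72 h at 37°C in 5% CO2, were lysed for 15 min, and were given CPRG, with absorbance at 570 nm read after 30 min. Survival denotes this signal as a percentage of DMSO-treated infected controls. Each value reflects 2 or more biological replicates.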

Row | Structure (SMILES) | parasite survival
1 | CC(C)(C)c1ccc(Oc2ccc(N)cc2)cc1 | 81.4%
2 | Clc1cc(Cl)c2c(c1)CCc1ccccc1C2n1ccnc1 (stereo not given) | 7.97% (active)
3 | COc1nc2ccc(Br)cc2cc1[C@@H](c1ccccc1)[C@@](O)(CCN(C)C)c1cccc2ccccc12 | 14% (active)
4 | O=C(Nc1[nH]c(=O)ncc1F)c1ccccc1 | 84.3%
5 | CN(C)c1[nH]c(=O)ncc1F | 36.6%
6 | O=C1CCC(N2C(=O)c3ccccc3C2=O)C(=O)N1 (stereo not given) | 58.1%
7 | COc1cccc(N2CCN(C3=Nc4c(F)cccc4[C@H](CC(=O)O)N3c3cc(C(F)(F)F)ccc3OC)CC2)c1 | 41.2%
8 | O=C(NCc1ccc2c3c(cccc13)C(=O)N2)c1cccs1 | 75.5%
9 | CCCCCc1ccc(C(=O)NCCn2cc(CCCCCc3c[nH]c(N)n3)nn2)cc1 | 67.5%
10 | N=C(N)c1ccc(COc2ccc(Cl)cc2)cc1 | 54.6%
11 | CC(C)Oc1ccc(-c2nc(-c3cccc4c3CC[C@@H]4NCCO)no2)cc1C#N | 41.9%
12 | O=C(NC(=O)N1CCCc2ccccc21)c1cccc(Cl)c1 | 28.3%
13 | CCNC(=O)Nc1cc(-c2ccccc2)c(-c2cncc(C(=O)O)c2)cn1 | 33%
14 | Nc1nc(O)c2ncn([C@@H]3O[C@H](CO)[C@@H](O)[C@H]3F)c2n1 | 75.9%
15 | Cc1c(F)cccc1NC(=O)Nc1ccc(Cl)c(S(=O)(=O)[C@H]2CCCNC2)c1O | 73.2%
16 | CN(C(=O)C1(c2ccc(Cl)cc2)CCC1)c1ccccc1 | 83.6%
17 | O=C(O)/C=C/C=C/c1cccc(Oc2cc(Cl)cc(Cl)c2)c1 | 36.2%
18 | COc1cc(Cc2cc(N)nc(N)n2)cc(OC)c1OC | 31%
19 | Oc1c(C(Nc2nc3ccccc3s2)c2ccc(OC(F)F)cc2)ccc2cccnc12 (stereo not given) | 4.28% (active)
20 | C[C@H](c1cccc2ccccc12)N(C)Cc1ccccc1 | 44.4%

Row | Structure (SMILES) | parasite survival
21 | COc1ccc2nc(-c3ccccc3)cc(O)c2c1 | 6.87% (active)
22 | O=C(O)c1ccc(-n2nc(-c3ccccc3O)nc2-c2ccccc2O)cc1 | 25.7%
23 | Nc1ccc(-c2nc3cc(C(F)(F)F)ccc3n2C23CC4CC(CC(C4)C2)C3)cc1 | 53%
24 | CONC(=N)c1ccc(-c2ccc(-c3ccc(C(=N)NOC)cc3)o2)cc1 | 49.7%
25 | Nc1nnnn1CCOc1c2[nH]c3ccc(Cl)cc3c2cc2c1[nH]c1ccc(Cl)cc12 | 28.5%
26 | CSC[C@H]1CN(Cc2c[nH]c3c(N)ncnc23)C[C@@H]1O | 45.9%
27 | CCc1cc(Nc2cc(=O)n(CCN3CCN(C(=O)c4ccccc4)CC3)c(=O)[nH]2)ccc1C | 26%
28 | O=c1cc(OCc2ccccc2)ccn1Cc1ccccc1 | 37%
29 | Cn1cc(NC(=O)c2cc(NC(=O)c3ccc(/C=C/c4cnc5ccccc5c4)cc3)cn2C)cc1C(=O)NCCN1CCOCC1 | 12.8% (active)
30 | CCc1nc(N)nc(N)c1C#CCc1ccccc1 | 5.77% (active)
31 | CCC[C@H](NC(=O)[C@@H]1[C@H]2CCC[C@H]2CN1C(=O)[C@@H](NC(=O)[C@@H](NC(=O)c1cnccn1)C1CCCCC1)C(C)(C)C)C(=O)C(=O)NC1CC1 | 46.8%
32 | CCc1ccccc1OCCN1CCCCCC1 | 47.2%
33 | C[C@H]1CC[C@]2(NC1)O[C@H]1C[C@H]3[C@@H]4CC[C@H]5C[C@@H](O)CC[C@]5(C)[C@H]4CC[C@]3(C)[C@H]1[C@@H]2C | 41.1%
34 | Nc1cnn(C2OC(CO)C(O)C2O)c(=O)n1 (stereo not given) | 76.2%
35 | O=c1oc2ccc(Br)cc2cc1CSc1ncc[nH]1 | 63.6%
36 | COc1ccc(C2CNC(=O)C2)cc1OC1CCCC1 (stereo not given) | 69.8%
37 | FC(F)(F)c1cc(C(F)(F)F)c2ccc3nc(-c4nnco4)cn3c2n1 | 77.8%
38 | COc1ccc(OCc2ccc(COc3c(Cl)cccc3Cl)cc2)c(Cl)c1 | 72%
39 | O=P(O)(O)C(CCCc1cccc(Oc2ccccc2)c1)S(=O)(=O)O (stereo not given) | 65.2%
40 | O=C(Nc1ccccc1)N(Cc1cc(Br)ccc1O)c1ccc(F)cc1 | 21.3%
